Data taken from ChEMBL document CHEMBL2218924, “A broad activity screen in support of a chemogenomic map for kinase signalling research and drug discovery” (Biochem J, 2013).

Key:
[1] = biological target: Death-associated protein kinase 1 (Homo sapiens) (UniProt P53355); conditions: at 10 µM
[2] = biological target: Death-associated protein kinase 2 (Homo sapiens) (UniProt Q9UIK4); conditions: at 1 µM
[3] = biological target: Death-associated protein kinase 2 (Homo sapiens) (UniProt Q9UIK4); conditions: at 10 µM
[4] = biological target: T1, Serine/threonine-protein kinase DCLK2 (Homo sapiens) (UniProt Q8N568); conditions: at 1 µM
T1 sequence (whole entry): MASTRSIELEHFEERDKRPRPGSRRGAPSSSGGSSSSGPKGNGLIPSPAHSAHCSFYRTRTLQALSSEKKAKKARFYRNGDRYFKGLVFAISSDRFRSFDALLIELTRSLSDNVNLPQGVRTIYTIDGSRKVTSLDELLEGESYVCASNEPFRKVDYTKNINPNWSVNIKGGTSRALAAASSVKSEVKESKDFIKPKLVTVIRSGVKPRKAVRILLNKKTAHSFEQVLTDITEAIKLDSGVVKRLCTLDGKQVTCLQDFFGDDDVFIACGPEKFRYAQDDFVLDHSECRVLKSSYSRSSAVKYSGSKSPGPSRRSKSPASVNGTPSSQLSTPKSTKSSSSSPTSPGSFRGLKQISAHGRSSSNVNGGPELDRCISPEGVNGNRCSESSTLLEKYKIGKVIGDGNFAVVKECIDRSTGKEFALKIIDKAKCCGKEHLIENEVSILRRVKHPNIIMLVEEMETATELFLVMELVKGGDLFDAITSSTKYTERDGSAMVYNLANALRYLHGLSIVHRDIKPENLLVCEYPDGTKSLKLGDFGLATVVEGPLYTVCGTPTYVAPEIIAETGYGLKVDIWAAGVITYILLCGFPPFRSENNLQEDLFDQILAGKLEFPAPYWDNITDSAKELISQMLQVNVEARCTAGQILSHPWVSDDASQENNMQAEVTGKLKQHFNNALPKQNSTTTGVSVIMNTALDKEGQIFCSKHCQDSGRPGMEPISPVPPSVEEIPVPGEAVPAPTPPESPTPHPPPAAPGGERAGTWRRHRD

[5] = biological target: T1, Serine/threonine-protein kinase DCLK2 (Homo sapiens); conditions: at 10 µM
[6] = biological target: T2, Discoidin domain-containing receptor 2 (Homo sapiens) (UniProt Q16832); conditions: at 1 µM
T2 sequence (whole entry): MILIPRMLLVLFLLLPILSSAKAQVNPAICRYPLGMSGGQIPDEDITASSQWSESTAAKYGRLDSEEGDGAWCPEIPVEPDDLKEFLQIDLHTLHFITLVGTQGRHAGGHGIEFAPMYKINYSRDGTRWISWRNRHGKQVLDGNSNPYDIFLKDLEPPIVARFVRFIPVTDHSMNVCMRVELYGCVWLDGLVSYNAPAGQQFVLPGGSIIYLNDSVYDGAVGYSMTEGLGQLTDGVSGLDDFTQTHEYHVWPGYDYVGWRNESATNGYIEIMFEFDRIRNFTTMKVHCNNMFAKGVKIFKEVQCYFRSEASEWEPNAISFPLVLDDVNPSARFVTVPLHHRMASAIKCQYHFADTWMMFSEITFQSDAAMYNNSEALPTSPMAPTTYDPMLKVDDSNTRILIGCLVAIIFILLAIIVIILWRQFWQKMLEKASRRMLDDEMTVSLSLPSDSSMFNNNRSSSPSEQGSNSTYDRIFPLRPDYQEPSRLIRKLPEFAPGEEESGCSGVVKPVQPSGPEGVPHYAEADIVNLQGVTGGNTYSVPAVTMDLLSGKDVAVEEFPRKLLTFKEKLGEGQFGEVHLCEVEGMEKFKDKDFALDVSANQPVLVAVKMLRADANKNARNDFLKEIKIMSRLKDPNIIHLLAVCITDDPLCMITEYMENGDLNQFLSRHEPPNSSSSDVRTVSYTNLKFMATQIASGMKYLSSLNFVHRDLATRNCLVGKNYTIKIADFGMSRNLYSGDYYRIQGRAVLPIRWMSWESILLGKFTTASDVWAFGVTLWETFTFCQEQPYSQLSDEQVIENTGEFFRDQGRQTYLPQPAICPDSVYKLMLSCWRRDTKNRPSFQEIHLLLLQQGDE

[7] = biological target: T2, Discoidin domain-containing receptor 2 (Homo sapiens); conditions: at 10 µM
[8] = biological target: T3, Myotonin-protein kinase (Homo sapiens) (UniProt Q09013); conditions: at 1 µM
T3 sequence (whole entry): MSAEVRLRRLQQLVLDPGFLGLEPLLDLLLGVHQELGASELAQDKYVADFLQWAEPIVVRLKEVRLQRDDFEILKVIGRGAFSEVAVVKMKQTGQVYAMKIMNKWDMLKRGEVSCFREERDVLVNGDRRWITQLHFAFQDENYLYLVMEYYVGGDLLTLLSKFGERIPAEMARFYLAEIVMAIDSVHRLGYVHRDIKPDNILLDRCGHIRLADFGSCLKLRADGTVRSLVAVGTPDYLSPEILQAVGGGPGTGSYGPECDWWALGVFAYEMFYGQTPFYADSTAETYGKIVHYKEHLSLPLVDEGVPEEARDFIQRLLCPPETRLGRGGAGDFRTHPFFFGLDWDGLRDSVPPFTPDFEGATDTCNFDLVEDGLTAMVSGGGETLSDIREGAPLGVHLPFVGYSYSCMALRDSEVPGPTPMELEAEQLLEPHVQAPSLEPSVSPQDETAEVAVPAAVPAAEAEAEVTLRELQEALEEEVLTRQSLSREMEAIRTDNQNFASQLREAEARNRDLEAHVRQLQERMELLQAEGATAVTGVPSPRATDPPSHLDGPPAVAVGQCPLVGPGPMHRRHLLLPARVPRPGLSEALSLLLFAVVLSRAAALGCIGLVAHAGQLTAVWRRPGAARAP

[9] = biological target: T3, Myotonin-protein kinase (Homo sapiens); conditions: at 10 µM
[10] = biological target: T4, Dual specificity tyrosine-phosphorylation-regulated kinase 2 (Homo sapiens) (UniProt Q92630); conditions: at 1 µM
T4 sequence (whole entry): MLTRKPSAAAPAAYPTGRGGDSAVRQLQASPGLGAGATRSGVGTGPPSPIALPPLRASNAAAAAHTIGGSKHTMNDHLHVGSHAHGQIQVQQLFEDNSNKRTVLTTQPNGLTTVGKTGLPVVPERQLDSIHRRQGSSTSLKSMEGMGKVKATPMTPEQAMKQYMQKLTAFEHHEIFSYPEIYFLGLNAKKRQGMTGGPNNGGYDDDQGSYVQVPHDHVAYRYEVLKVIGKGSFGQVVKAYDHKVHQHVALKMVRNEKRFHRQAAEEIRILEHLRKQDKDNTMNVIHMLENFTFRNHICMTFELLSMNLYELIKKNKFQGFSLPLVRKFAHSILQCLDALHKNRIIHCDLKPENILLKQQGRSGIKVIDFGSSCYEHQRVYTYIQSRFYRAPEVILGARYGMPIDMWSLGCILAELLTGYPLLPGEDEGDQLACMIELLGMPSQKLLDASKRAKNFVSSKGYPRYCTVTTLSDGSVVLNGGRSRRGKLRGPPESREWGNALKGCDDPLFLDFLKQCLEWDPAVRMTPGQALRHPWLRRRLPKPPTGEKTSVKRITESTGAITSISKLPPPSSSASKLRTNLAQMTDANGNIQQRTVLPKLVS

[11] = biological target: T4, Dual specificity tyrosine-phosphorylation-regulated kinase 2 (Homo sapiens); conditions: at 10 µM
[12] = biological target: T5, Ephrin type-A receptor 1 (Homo sapiens) (UniProt P21709); conditions: at 1 µM
T5 sequence (whole entry): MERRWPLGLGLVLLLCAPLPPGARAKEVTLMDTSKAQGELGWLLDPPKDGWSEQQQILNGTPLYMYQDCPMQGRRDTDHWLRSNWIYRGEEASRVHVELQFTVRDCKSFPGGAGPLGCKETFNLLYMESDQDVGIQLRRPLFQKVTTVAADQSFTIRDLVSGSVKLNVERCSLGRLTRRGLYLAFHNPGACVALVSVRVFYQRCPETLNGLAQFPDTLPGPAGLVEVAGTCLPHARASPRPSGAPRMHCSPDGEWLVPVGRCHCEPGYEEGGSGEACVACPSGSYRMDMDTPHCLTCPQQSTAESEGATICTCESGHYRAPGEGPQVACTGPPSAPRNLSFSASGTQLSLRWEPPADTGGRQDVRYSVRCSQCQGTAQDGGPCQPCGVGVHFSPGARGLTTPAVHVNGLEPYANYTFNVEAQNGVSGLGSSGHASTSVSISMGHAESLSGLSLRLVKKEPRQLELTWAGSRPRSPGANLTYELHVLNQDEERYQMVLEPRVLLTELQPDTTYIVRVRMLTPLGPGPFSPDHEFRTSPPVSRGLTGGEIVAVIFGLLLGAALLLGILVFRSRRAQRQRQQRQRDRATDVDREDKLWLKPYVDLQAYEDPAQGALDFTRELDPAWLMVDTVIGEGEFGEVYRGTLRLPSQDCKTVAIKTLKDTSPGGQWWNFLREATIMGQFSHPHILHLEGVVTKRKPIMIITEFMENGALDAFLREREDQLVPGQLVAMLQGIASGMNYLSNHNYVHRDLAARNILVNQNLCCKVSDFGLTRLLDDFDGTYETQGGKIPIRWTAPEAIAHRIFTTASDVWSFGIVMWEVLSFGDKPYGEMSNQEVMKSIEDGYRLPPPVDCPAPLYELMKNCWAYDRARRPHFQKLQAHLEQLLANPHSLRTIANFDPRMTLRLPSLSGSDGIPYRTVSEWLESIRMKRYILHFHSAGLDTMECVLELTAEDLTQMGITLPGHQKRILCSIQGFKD

[13] = biological target: T5, Ephrin type-A receptor 1 (Homo sapiens); conditions: at 10 µM
[14] = biological target: Ephrin type-A receptor 2 (Homo sapiens) (UniProt P29317); conditions: at 1 µM
[15] = biological target: Ephrin type-A receptor 2 (Homo sapiens) (UniProt P29317); conditions: at 10 µM
[16] = biological target: T6, Ephrin type-A receptor 3 (Homo sapiens) (UniProt P29320); conditions: at 1 µM
T6 sequence (whole entry): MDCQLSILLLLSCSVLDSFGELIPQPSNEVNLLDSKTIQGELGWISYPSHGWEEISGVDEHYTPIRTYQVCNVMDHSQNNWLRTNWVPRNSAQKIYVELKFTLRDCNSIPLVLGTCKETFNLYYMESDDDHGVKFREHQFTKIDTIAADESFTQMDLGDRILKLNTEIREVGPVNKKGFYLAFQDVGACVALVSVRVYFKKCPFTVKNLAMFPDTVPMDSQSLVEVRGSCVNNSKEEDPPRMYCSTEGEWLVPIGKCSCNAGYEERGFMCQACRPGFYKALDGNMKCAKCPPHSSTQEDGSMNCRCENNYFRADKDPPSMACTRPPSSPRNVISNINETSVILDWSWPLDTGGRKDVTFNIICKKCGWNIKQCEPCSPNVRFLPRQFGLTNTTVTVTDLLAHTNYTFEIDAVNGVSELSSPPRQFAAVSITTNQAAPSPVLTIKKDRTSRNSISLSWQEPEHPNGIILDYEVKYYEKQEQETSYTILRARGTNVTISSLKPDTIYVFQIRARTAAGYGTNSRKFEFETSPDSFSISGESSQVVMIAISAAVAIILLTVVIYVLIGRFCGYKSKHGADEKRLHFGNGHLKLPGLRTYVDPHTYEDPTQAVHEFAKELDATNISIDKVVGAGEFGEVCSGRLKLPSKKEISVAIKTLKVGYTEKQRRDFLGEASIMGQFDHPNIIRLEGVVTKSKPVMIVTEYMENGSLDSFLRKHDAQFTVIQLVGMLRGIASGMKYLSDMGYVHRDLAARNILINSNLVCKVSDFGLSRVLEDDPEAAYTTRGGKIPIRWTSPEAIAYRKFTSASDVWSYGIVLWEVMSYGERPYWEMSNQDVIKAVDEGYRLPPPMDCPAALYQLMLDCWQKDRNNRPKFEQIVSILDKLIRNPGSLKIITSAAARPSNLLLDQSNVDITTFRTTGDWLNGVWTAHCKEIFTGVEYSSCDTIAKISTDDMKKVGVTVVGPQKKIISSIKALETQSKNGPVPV

[17] = biological target: T7, Serine/threonine-protein kinase 17A (Homo sapiens) (UniProt Q9UEE5); conditions: at 1 µM
T7 sequence (whole entry): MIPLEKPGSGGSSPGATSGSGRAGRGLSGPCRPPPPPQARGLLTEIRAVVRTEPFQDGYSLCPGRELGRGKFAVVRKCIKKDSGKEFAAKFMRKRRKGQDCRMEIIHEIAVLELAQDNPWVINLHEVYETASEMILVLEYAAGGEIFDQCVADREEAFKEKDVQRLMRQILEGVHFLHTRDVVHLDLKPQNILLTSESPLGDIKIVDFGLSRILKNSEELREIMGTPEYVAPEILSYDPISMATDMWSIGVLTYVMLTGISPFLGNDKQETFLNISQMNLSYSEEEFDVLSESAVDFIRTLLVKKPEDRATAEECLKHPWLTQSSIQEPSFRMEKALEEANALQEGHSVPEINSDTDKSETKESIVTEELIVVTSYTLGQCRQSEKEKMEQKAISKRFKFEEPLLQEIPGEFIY

[18] = biological target: T7, Serine/threonine-protein kinase 17A (Homo sapiens); conditions: at 10 µM

Death-associated protein kinase 1 (Homo sapiens), sequence (P53355 whole entry, looked up): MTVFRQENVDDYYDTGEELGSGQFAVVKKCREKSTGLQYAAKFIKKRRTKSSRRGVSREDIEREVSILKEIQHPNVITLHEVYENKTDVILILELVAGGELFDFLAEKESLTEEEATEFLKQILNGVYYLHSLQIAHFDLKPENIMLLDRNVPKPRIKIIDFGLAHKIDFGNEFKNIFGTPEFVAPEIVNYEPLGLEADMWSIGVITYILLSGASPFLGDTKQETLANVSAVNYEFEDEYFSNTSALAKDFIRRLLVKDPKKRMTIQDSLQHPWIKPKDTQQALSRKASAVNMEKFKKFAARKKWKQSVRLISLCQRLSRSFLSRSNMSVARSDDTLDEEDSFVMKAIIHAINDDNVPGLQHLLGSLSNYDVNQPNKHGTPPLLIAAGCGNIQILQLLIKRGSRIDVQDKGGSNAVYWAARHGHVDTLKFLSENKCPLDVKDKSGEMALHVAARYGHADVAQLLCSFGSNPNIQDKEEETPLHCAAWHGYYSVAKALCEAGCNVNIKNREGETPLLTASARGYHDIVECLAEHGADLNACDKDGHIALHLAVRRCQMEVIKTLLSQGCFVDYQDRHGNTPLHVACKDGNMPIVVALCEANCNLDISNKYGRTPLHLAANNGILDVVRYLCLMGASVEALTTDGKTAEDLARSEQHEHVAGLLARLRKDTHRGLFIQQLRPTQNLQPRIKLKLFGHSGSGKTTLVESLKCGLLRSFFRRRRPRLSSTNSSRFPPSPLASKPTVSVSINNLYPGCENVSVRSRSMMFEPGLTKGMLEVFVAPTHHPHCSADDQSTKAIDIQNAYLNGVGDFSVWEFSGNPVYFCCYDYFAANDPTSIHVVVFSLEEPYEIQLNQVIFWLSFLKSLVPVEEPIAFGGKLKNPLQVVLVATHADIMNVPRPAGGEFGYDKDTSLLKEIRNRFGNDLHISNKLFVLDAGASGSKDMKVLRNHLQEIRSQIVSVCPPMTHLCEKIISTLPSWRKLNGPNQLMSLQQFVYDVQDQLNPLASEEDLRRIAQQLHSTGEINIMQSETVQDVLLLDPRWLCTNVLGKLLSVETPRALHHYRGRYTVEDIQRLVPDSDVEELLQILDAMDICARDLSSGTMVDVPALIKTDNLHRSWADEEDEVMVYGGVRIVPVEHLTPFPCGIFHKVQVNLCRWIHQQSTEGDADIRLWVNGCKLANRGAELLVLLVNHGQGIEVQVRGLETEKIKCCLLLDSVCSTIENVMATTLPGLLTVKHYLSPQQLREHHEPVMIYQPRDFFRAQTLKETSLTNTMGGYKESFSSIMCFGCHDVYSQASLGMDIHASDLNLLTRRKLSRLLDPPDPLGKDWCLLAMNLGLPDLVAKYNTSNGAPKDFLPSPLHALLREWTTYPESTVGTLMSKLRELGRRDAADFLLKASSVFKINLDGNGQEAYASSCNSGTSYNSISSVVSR
Death-associated protein kinase 2 (Homo sapiens), sequence (Q9UIK4 whole entry, looked up): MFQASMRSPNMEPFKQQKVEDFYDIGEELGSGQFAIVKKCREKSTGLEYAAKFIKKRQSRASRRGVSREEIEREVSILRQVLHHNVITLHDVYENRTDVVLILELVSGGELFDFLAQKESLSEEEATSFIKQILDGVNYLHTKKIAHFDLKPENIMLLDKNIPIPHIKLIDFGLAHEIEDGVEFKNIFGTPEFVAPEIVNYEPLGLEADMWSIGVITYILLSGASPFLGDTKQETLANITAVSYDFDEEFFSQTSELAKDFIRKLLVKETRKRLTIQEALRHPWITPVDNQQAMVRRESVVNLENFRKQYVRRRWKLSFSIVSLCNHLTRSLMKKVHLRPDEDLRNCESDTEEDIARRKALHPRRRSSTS
Ephrin type-A receptor 2 (Homo sapiens), sequence (P29317 whole entry): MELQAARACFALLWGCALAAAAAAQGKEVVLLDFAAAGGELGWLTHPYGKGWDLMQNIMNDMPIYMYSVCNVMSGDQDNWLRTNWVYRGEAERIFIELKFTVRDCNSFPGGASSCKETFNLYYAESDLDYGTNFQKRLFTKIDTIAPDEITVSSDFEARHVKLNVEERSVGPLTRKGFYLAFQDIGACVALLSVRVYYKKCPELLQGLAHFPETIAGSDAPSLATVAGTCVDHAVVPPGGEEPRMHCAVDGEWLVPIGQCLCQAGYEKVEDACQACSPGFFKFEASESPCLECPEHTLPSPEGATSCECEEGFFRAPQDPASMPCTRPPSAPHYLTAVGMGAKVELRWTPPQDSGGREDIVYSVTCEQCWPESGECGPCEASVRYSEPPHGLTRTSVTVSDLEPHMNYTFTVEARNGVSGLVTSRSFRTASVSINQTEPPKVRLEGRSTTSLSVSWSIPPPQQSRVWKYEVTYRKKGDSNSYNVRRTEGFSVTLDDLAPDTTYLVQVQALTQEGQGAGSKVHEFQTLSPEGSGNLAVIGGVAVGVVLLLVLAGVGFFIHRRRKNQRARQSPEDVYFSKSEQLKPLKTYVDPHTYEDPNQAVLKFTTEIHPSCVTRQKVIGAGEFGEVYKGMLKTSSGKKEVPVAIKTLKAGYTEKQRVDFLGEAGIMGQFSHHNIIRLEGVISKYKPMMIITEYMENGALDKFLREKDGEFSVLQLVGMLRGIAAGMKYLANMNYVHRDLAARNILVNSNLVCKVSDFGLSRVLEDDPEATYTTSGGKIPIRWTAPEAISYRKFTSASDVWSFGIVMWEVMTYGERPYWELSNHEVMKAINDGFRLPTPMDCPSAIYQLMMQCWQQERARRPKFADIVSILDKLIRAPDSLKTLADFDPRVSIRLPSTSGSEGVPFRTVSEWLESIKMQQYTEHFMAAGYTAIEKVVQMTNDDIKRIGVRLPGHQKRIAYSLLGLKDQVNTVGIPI

| SMILES | residual activity [1] | residual activity [2] | residual activity [3] | residual activity [4] | residual activity [5] | residual activity [6] | residual activity [7] | residual activity [8] | residual activity [9] | residual activity [10] | residual activity [11] | residual activity [12] | residual activity [13] | residual activity [14] | residual activity [15] | residual activity [16] | residual activity [17] | residual activity [18] |
| --- | --- | --- | --- | --- | --- | --- | --- | --- | --- | --- | --- | --- | --- | --- | --- | --- | --- | --- |
| Oc1ccc(-c2nc(-c3ccc(F)cc3)c(-c3ccncc3)[nH]2)cc1 | 76% | 110% | 97% | 113% | 76% | 69% | 20% | 112% | 88% | 99% | 76% | 87% | 16% | 93% | 57% | 105% | – | – |
| COc1cc2ncnc(Nc3ccc(NC(=O)c4ccccc4)cc3)c2cc1OC | 83% | 98% | 106% | 99% | 104% | – | 89% | 110% | 145% | 98% | 98% | 107% | 106% | – | – | – | 75% | 78% |
| N#CCCc1ccc2c(c1)-c1[nH]c3ccc([N+](=O)[O-])cc3c1CC(=O)N2 | – | – | – | – | – | – | – | – | – | 28% | 12% | – | – | – | – | 77% | 11% | 3% |
| COc1cc2ncc(-c3ccccc3)nc2cc1OC | 78% | 83% | – | – | 52% | – | 92% | – | – | 93% | 99% | 90% | 94% | – | 93% | – | 124% | – |
| Cc1nc(-c2ccccc2)c(-c2ccncc2)o1 | 95% | 99% | – | 124% | 113% | 50% | 36% | 104% | 102% | 99% | 87% | 103% | 81% | 93% | 59% | 92% | 120% | 77% |
